From PubChem BioAssay
HCMV antiviral = inhibitors of human cytomegalovirus. HFF cells, HCMV-luciferase reporter, 72 h; active compounds read low. activity change, negative = inhibition, % at 57.5 µM. 410,000 compounds, 4.5% hits. AID 1259415; in the data active means activity change below about -60%; inconclusive means no clear call, values can overlap the other calls; inactive means above about -39%
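Screen run at 2 compound doses on HFFs infected with reporter HCMV, MOI 1 PFU/cell. Luciferase activity from cell lysates at 72 h post infection gave inhibition relative to buffer-only and Salinomycin wells.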
Pf growth 96h = inhibits malaria parasite growth, 96 h. P. falciparum luciferase reporter growth, 96 h. Potency, µM (top dose mostly 28.7 µM), without a hit: at the top dose activity change, negative = inhibition, usual class: inhibitors. 320,000 compounds, 6.9% hits. AID 504834; further: potency means the concentration at half of the fitted maximal effect
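Readout is luminescence from an integrated firefly luciferase in P. falciparum. Red cells, 2% hematocrit and 0.05% parasitemia final, were cultured with compound through two parasite generations (96 hours) at 37 C, 5% CO2.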
Sm TGR block = inhibitors of Schistosoma mansoni thioredoxin glutathione reductase. AID 485364. Potency, µM (top dose mostly 114 µM), without a hit: top-dose activity change, negative = inhibition, actives largely listed as inhibitors. Q962Y6. purified TGR, DTNB reduction, TNB absorbance 405 nm. 360,000 compounds, 3% hits; further: potency means the concentration at half of the fitted maximal effect; nearly all actives have a fitted effect of over 60% in size
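TGR 20 nM + NADPH 100 uM (dispensed conc.), cpd preinc 15 min RT; start with NADPH (500 uM addition) then DTNB (15 mM addition). Kinetic TNB absorbance, 405 nm filter. Four-parameter Hill fit across titration.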
Pf growth 48h = P. falciparum growth inhibition at 48 hours (one generation); AID 504832; 310,000 compounds, 5.9% hits; Potency, µM (doses to about 28.7 µM), for the others: top-dose activity change, negative = inhibition, most hits filed as inhibitors; P. falciparum luciferase growth in erythrocytes, 48 h; further: potency means the concentration at half of the fitted maximal effect
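Compounds are pin-transferred into medium, infected erythrocytes (2% hematocrit, 0.1% parasitemia final) are added, and plates sit one parasite generation at 37 C in 5% CO2. Detection reagent is then added and luminescence measured.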
Giardia FBPA inh = blocks Giardia fructose-bisphosphate aldolase activity; Potency, µM (highest dose often 59.6 µM), without a hit: at the top dose activity, negative = inhibition, actives largely listed as inhibitors; 290,000 compounds, 0.71% hits; purified Giardia FBPA; AID 2451; A8B2U2; further: potency means the concentration at half of the fitted maximal effect; nearly all actives have a fitted effect of over 55% in size
Target sequence (A8B2U2 whole entry, looked up): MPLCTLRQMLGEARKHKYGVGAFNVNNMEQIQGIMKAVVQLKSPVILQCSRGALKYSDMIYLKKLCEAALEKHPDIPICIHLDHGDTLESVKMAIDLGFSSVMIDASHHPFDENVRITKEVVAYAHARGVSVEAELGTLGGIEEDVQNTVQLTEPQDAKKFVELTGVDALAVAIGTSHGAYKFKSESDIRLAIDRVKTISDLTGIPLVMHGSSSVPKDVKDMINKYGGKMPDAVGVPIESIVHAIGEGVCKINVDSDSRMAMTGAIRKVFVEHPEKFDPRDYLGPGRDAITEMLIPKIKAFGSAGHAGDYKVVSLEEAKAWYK
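Giardia FBPA (40 nM reagent) was preincubated 10 min at RT with compound (up to 57.5 uM final), then substrate plus GAPDH/TPI/NAD/arsenate coupling system with diaphorase/resazurin was added; resorufin fluorescence (525/598 nm) was read after 20 min.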
An asterisk follows results filed as active; ? = inconclusive; / = no result shown; [ ] = dose if it differs, or a comment. Compounds with a hit are over-represented: about 14% of the library has one in this group of screens. Unless noted, the call rests on the fitted dose curve; in most records, active means well fitted curve in the direction sought with a large enough effect; inconclusive means small, poorly fitted or top-dose-only effect, or another doubt; inactive means no such curve, though single readings can be large; an effect the other way counts as inactive or inconclusive. On the % scale 0 is the no-effect control and ±100 the full control effect.

SMILES	HCMV antiviral	Pf growth 96h	Sm TGR block	Pf growth 48h	Giardia FBPA inh
CC(=O)N1CCC(N(C(=O)Nc2ccc(C)c(F)c2)C(C)C)CC1	41.1	/	1.3%	/	/
Cc1ccc(Cl)cc1Nc1nn2c(=O)c3ccc(C(=O)NCc4ccc(F)cc4)cc3nc2s1	-2.8	/	40.6%	/	/
CCN(CC)S(=O)(=O)c1ccc2c(c1)nc(CCC(=O)Nc1ccccc1Cc1ccccc1)n2CC	?	/	-0.8%	11.7µM*	2.0%
CSCCC(NC(=O)c1ccco1)C(=O)N1CC(C)OC(C)C1 (centres undefined)	1.0	4.8%	10.2%	16.2%	/
Cc1cn2c(=O)cc(COc3cccc(NC(=O)c4ccccc4C)c3)nc2s1	-68.7*	/	1.5%	/	/
CCCCOc1ccc(C(=O)Nc2ccncc2)cc1	-76.0*	-11.1%	5.9%	?	-2.4%
CC12COC3(P(=O)(c4ccccc4)c4ccccc4)CC1CCC23CP(=O)(c1ccccc1)c1ccccc1 (centres undefined)	-39.8	0.928µM*	-7.3%	1.17µM*	0.6%
O=S(=O)(NCc1cccnc1)c1cccn1-c1ncc(C(F)(F)F)cc1Cl	-61.2*	-1.1%	/	7.2%	4.2%
C=CCC(C=C)S(=O)(=O)c1ccc(C)cc1 (centres undefined)	-20.9	/	-19.8%	4.9%	0.0%
COc1ccc2nc(NC(=O)c3nc(S(=O)(=O)Cc4ccccc4)ncc3Cl)sc2c1	-100.7*	/	3.9%	/	/
C#CC[N+](CC)(CC)CC#Cc1ccccc1	20.0	?	-2.2%	?	1.2%
O=C(Cn1ncc(Cl)c(Cl)c1=O)c1ccc2c(c1)OCCO2	-81.1*	/	/	/	/
CCCOc1ccc(C(=O)C(CN2CCOCC2)c2ccccc2)cc1 (centres undefined)	-103.9*	-20.3%	-0.9%	?	-3.7%
CCCCn1c(SCC(=O)OC)nc2c1c(=O)n(C)c(=O)n2C	18.1	-5.3%[5.75 µM]	0.0%	-4.5%	-7.3%
CC1CCN(c2nnc(N3CCC(C)CC3)c3ccccc23)CC1	7.1	50.1%	13.5%	29.9%	5.0%
Cc1ccc(-n2nc(C)c3c2C(Br)C(C)(C)CC3=O)nc1 (centres undefined)	-19.3	/	/	/	/
O=C(NC(=S)Nc1ccccc1Br)c1ccc2c(c1)OCO2	-19.7	-10.0%	14.1µM*	100.9%	/
CCOC(=O)C(=CNc1ccc(NC2=NCC(C)S2)cc1)C(=O)OCC (centres undefined)	-66.3*	0.0%	7.9%	9.28µM*	0.9%
Cc1cc(C)c(C(=O)CC(=O)c2ccccc2Cl)c(O)c1	-69.9*	?	9.0%	24.3%[0.00184 µM]	-5.5%
COc1ccc(CC(=O)Oc2ccc(F)c(F)c2)cc1S(=O)(=O)N1CCOCC1	-6.2	4.7%	-7.2%	-22.2%	/
COC(=O)c1ccsc1NC(=O)CN1CCN(c2ccc(F)cc2)CC1	-25.7	12.5%	-0.2%	?	-5.0%
CC(C)c1ccc(CN2CCC2(C)C(=O)Nc2cnc3ccccc3c2)cc1 (centres undefined)	-12.9	/	/	/	/
CCn1c(CNc2nc3ccccc3n2C(C)C)nc2ccccc21	?	11.7µM*	0.1%	?	11.6%
COc1ccc(CC(=O)Nc2ccc(S(=O)(=O)N3CCCC3)cc2)cc1OC	13.5	/	/	/	/
Cc1noc(C)c1C(=O)N1CCC2(CC1)CCN(c1ncccn1)CC2	/	/	/	/	4.6%
SMILES	HCMV antiviral	Pf growth 96h	Sm TGR block	Pf growth 48h	Giardia FBPA inh
Cc1nnc(NC(=O)NC(C)N2C(=O)C3C4C=CC(C4)C3C2=O)s1 (centres undefined)	11.0	-25.8%	1.2%	2.62µM*	8.9%
COc1ccc(CCN2CCC(CN3C(=S)NC[C@@H]3Cc3ccccc3)CC2)cc1OC	-6.1	/	/	/	/
COc1ccc(NC(=O)c2cc(C3CCCCN3C(=O)CCCc3ccccc3)on2)c(C)c1 (centres undefined)	26.6	/	/	/	/
O=C(NC12CC3CC(CC(C3)C1)C2)c1cccnc1Cl	5.3	11.7µM*	-4.3%	4.0%	-5.7%
Cn1c(C(C#N)C(=O)c2sc3ccccc3c2Cl)nc2ccccc21 (centres undefined)	-38.1	/	-26.8%	10.8%	20.8%
COc1ccc2c(O)c(-c3c(C)cc(C)cc3C)c(=O)[nH]c2c1	-62.6*	/	/	/	/
COc1cc(/C=C(\C#N)c2nc3ccccc3[nH]2)ccc1OC(=O)c1ccco1	88.0	20.1%	0.4%	58.2%	-0.2%
Cn1c(=O)c(-c2cccs2)nc2cnc(N3CCNCC3)nc21	/	/	/	/	-11.1%
COc1ccc(Cl)cc1NC(=O)c1cc2nc(-c3ccc4c(c3)OCO4)cc(C(F)(F)F)n2n1	1.2	/	1.6%	/	/
CCOc1ccccc1CNC(=O)C1Cc2cc(S(=O)(=O)N3CCCCC3)ccc2N1C(C)=O (centres undefined)	12.7	?	-19.4%	-20.2%	/
N/C(=N\c1nc2c(c(=O)[nH]1)CCCC2)Nc1ccc(Oc2ccccc2)cc1	?	8.28µM*	4.5%	?	1.8%
CCOC(=O)[C@]12CCC=C1N(CCC1=CCCCC1)C(=O)[C@H](CC(=O)NCc1cccs1)C2	-3.8	/	/	/	/
COc1ccc2c3c(cccc13)N(C)N=C2C	-24.6	0.0%	-1.7%	10.4µM*	?
COc1ccc(CCNc2ncnc3cc(OC)c(OC)cc23)cc1OC	-21.3	-15.9%	/	13.1µM*	0.7%
COc1ccc(NC(=O)CSc2nc3c(cc2C#N)CN(C)CC3)cc1	-13.9	16.2%	79.4µM*	-0.9%	-16.6%
O=C(Nc1cccc(Cl)c1)C1C2C=CC3(O2)C1C(=O)N(CCN1CCCCC1)C3C(=O)NC1CCCCC1 (centres undefined)	-40.0	5.22µM*	-2.7%	?	5.8%
Cc1ccc(O)c(CNc2nc3ccccc3n2C(C)C)c1	-17.3	15.4%	-21.8%	8.28µM*	12.9%
O=C1N/C(=N\N=C\c2cccs2)SC1Cc1ccc(Cl)cc1 (centres undefined)	-34.3	0.738µM*	-3.1%	?	-15.7%
O=C(c1cc(-c2ccccc2)nc2ccccc12)N1CCN(c2ccccc2O)CC1	/	9.28µM*	-8.9%	14.7µM*	/
C#CCOCCOCCOCCNc1nc(N2CCN(C(=O)CCCCCCCCCCNC(=O)[C@@H](CCSC)n3cc(CCO)nn3)CC2)nc(N2CCN(C(=O)CCCCCCCCCCNC(=O)[C@H]([C@@H](C)CC)n3cc(CCCCN=C(N)N)nn3)CC2)n1	/	0.415µM*	?	1.65µM*	/
COc1ccccc1/C=C/C=N/NC(=O)c1cc(-c2ccco2)[nH]n1	-31.1	-26.1%	7.08µM*	?	-28.9%
C=C(C)COc1ccc(-c2nc(N)nc(C)c2Oc2ccccc2OC)c(O)c1	-31.3	9.9%	-26.2%	?	1.3%
Cc1ccc(CNCCCn2cnc3c(OCc4ccccc4)ncnc32)o1	4.1	/	/	/	/
